From ChEMBL document CHEMBL1157539, “Thousands of chemical starting points for antimalarial lead identification” (Nature, 2010)
“And” between values parts separate entries of the source, which are not always exact repeats. Equal values may be shown once.

Test system: Plasmodium falciparum
Test: GSK_TCMDC: Inhibition of Plasmodium falciparum Dd2 in whole red blood cells, using parasite LDH activity as an index of growth. Test compounds present at 2uM
Type: functional

Row | Compound | Inhibition
1 | Cc1cccc2nc(-c3cccc(-c4ccc(NC(=O)C(C)C(=O)NC(C)C)cc4)c3)[nH]c12 (stereo not given) | 26%
2 | Cc1ccc(C(=O)Nc2ccc(OC3CCN(CCC(C)C)C3)c(Cl)c2)cc1.O=C(O)C(F)(F)F (stereo not given) | 38%
3 | CC(C)(C)C(=O)Nc1ccc(C(=O)Nc2cccc(-c3nc4ccccc4[nH]3)c2)cc1 | 62%
4 | Cc1ccc(NC(=O)c2ccc(CN3CCCN(Cc4cccc(C#N)c4)CC3)cc2)cc1F.O=C(O)C(F)(F)F | 19%
5 | CCN(CC)CC(O)CNc1c2ccc([N+](=O)[O-])cc2nc2cc(OC)c(OC)cc12.Cl (stereo not given) | 100%
6 | COc1ccccc1OCCN(CC(O)COc1cccc2[nH]c3ccccc3c12)CC(O)COc1cccc2[nH]c3ccccc3c12 (stereo not given) | 96%
7 | CCCCCN1CCC(NS(=O)(=O)c2cccc(C(=O)Nc3ccc(Cl)cc3)c2)CC1.O=C(O)C(F)(F)F | 29%
8 | Cl.Oc1ccc(Nc2nc(N3CCCC3)c3ccccc3n2)cc1 | 100%
9 | O=C(NCCCCCN1CCC(c2c[nH]c3ccccc23)CC1)c1ccc(Cl)c(Cl)c1 | 10%
10 | O=S(=O)(Nc1ccc(CCN2CCCCC2CCN2CCCC2)cc1)c1cccc2cccnc12 (stereo not given) | 0%
11 | CCOc1ccc2c(=NN=Cc3ccccn3)cc(C)[nH]c2c1 | 1%
12 | Cc1cccc(C(O)CNc2ccnc(Nc3cccc(-c4csc(C)n4)c3)n2)c1 (stereo not given) | 88%
13 | O=C(/C=C/c1ccc(Cl)c(Cl)c1)NCCCCCN1CCC(C(=O)Nc2ccc(F)c(Cl)c2)CC1 | 0%
14 | CCN1CCCC(Nc2ccnc3cc4ccccc4cc23)C1 (stereo not given) | 100%
15 | COc1ccc(Nc2nccc(NCCNC(=O)c3cc4ccccc4s3)n2)cc1 | 7%
16 | O=C(C=Cc1ccc(Cl)c(Cl)c1)NCCCCCN1CCCC(CCCNC(=O)c2cccs2)C1 (stereo not given) | 0%
17 | Cc1nn(CC(C)C)c2sc(C(=O)Nc3nc(-c4ccccn4)cs3)cc12 | 67%
18 | Cc1cccc2nc(-c3ccc(-c4cccc(NC(=O)Nc5ccccc5)c4)cc3)[nH]c12 | 14%
19 | Cc1nc(-c2nc(NCc3ccncc3)ncc2-c2ccsc2)sc1C | 83%
20 | O=C(O)C(F)(F)F.c1ccc(CCNCc2ccc(-c3ccc(CNC4CCN(Cc5ccccc5)CC4)cc3)nc2)cc1 | 99%

Row | Compound | Inhibition
21 | Nc1ncc(-c2cn[nH]c2)cc1-c1nc2ccc(Cl)cc2[nH]1 | 100%
22 | CN(C)CCNCc1ccc(-c2ccc3c(Nc4ccc(Cl)cc4F)ccnc3c2)o1 | 100%
23 | COc1ccc(Nc2ncc(Cl)c(Nc3cccnc3C(N)=O)n2)cc1N1CCN(C)CC1.Cl | 97%
24 | Cc1ccc(S(=O)(=O)c2nc(S(=O)(=O)c3ccccc3)sc2NCC2CCCO2)cc1 (stereo not given) | 17%
25 | CC(CN(C)C)C(=O)Nc1ccc(-c2ccc(-c3nc4cc(C(F)(F)F)ccc4[nH]3)cc2)cc1 (stereo not given) | 93%
26 | Cc1ccc(N2C(N)=NC(N)=NC2(C)C)cc1Cl.Cl | 77%
27 | CC(C)C[C@@H](C(=O)N[C@@H](CCCCNC(=O)OCc1ccccc1)C(=O)Nc1nccs1)[C@H](C)N(O)C=O | 98%
28 | Cc1nc2nc(N)nc(N)c2c(C)c1Cc1ccccc1Br.Cl | 2%
29 | Cn1cc(C(=O)Nc2cccc(-c3cccc(-c4nc5cc(F)ccc5[nH]4)c3)c2)n(C)c1=O | 50%
30 | CC(C)CC(=O)N1CCNC[C@@H]1C(=O)NCCSCc1c(F)cccc1Cl.O=C(O)C(F)(F)F | 3%
31 | O=C(N[C@@H](CC1CCCCC1)C(=O)NCCN1CCCC1)c1ccc(O)c(-c2ccc(Cl)c(Cl)c2)c1 | 99%
32 | CCNc1cc(C(=O)N[C@@H](Cc2ccccc2)[C@H](O)CNC(CC)c2cccc(Cl)c2)cc(N2CCCCS2(=O)=O)c1.Cl (stereo not given in full) | 98%
33 | Cc1[nH]c(C)c(-c2ccc(Oc3ccc(OC(F)(F)F)cc3)cc2)c(=O)c1Br | 97% and 95%
34 | O=C(Nc1cc(F)cc(F)c1)NC1CCN(CCCCCNC(=O)C2CC2c2ccc(Cl)c(Cl)c2)CC1 (stereo not given) | 6%
35 | O=C(O)C(F)(F)F.c1ccc2[nH]c(-c3ccc(-c4ccc(CNCC5CCCO5)cc4)s3)nc2c1 (stereo not given) | 87%
36 | COc1ccc(-c2cccc(NC(=O)c3cccc(C#N)c3)c2)cc1CN(C)CCN(C)C.O=C(O)C(F)(F)F | 21%
37 | Clc1ccc(CNCCCCCCNCc2ccc(Cl)cc2)cc1.O=C(O)c1ccc2ccccc2c1O | 28%
38 | O=C(O)C(F)(F)F.c1ccc(CNCc2cccc(-c3ccc(-c4nc5ccccc5[nH]4)cc3)c2)cc1 | 39%
39 | Cc1cc(-c2cccc(CNC3CCN(C)CC3)c2)ccc1S(=O)(=O)NCCc1ccccn1.O=C(O)C(F)(F)F | 72%
40 | O=C(Nc1cccc(-c2ccc(CN3CCCC3)cc2)c1)c1ccc(Cl)cc1.O=C(O)C(F)(F)F | 47%
